Assay outcomes from PubChem.
This excerpt belongs to a sample that is enriched for hits.
RMI-FANCM inh – blocks RMI1/RMI2 complex binding to FANCM MM2 peptide. Fluorescence polarization, RMI core complex with F-MM2 peptide; hits give low values. FP signal (polarization) at 33 µM. hit rate 0.58% among 70,000; in the data active = FP signal below about 40
Starred values were filed as active, the others as inactive; ! = a repeat was not active.

Screening CCC(=O)Oc1ccc(N2C(=O)c3ccccc3C2=O)cc1 returned RMI-FANCM inh 31*.
Screening Cn1c(=O)n(CC(=O)N2CCCC2)c(=O)c2c(N3CCN(C(=O)c4ccco4)CC3)ccnc21 returned RMI-FANCM inh 64.
`CC(C)(C)c1ccc(-c2nnnn2-c2cccnc2)cc1` gave RMI-FANCM inh 54.
For CC(NC(=O)C12CC3CC(CC(C3)C1)C2)C(=O)N/N=C\c1ccc([N+](=O)[O-])o1 (configuration not stated) the results were RMI-FANCM inh 62.
For O=C(NC(=O)N1CCN(c2ccc(F)cc2)CC1)c1ccccc1 the results were RMI-FANCM inh 61.
C[C@H](CCC(=O)O)[C@H]1CCC2C3C(CC[C@@]21C)[C@@]1(C)CC[C@@H](O)C[C@H]1C[C@@H]3O (some centres not stated) was read as RMI-FANCM inh 63.
For O=Cc1cnc2ccccc2n1 the results were RMI-FANCM inh 59.
For CCN1CCCc2cc(CCNC(=O)C(=O)NCCOC)ccc21 the results were RMI-FANCM inh 13*.
For O=C(NCCOc1ccc2c(c1)OCO2)C1c2ccccc2Oc2ccccc21 the results were RMI-FANCM inh 83.
Screening Cc1nc2ccc(NC(=O)Nc3ccc4c(c3)OCO4)cc2c(=O)n1-c1ccc(Cl)cc1 returned RMI-FANCM inh 28*.
O=C(Nc1ccc2c(c1)N(C(=O)c1ccco1)CC2)c1c(F)cccc1F was read as RMI-FANCM inh 67.
Screening S=c1[nH]nc2ccccn12 returned RMI-FANCM inh 56.
`COC(=O)C1=C(C)NC(C)=C(C(=O)OCC(C)C)C1c1ccccc1[N+](=O)[O-]` (configuration not stated) gave RMI-FANCM inh 21*!.
For COC(=O)CSc1nnc(SC)n1C the results were RMI-FANCM inh 54.
Screening Cc1ccc(C)c2sc(NC(=O)COc3ccccc3)nc12 returned RMI-FANCM inh 84.
For Cc1ccc2oc(C(=O)O)cc(=O)c2c1 the results were RMI-FANCM inh 59.
Screening N#CCCSc1ccccc1NC(=O)/C=C/C(=O)O returned RMI-FANCM inh 64.
Screening N#CCCn1cc(/C=C2\SC(=S)NC2=O)c(-c2cccc3ccccc23)n1 returned RMI-FANCM inh 62.
For CCOC(=O)N1CCc2c(sc(N)c2-c2nc3ccccc3s2)C1 the results were RMI-FANCM inh 76.
Screening COc1ccccc1Oc1ccc(S(=O)(=O)Nc2cccc(C(C)=O)c2)cc1 returned RMI-FANCM inh 54.
COC(=O)c1sccc1Oc1ccc(C(F)(F)F)cc1NS(=O)(=O)c1ccc(C)cc1 was read as RMI-FANCM inh 53.
Screening COc1cc(C2NC(=O)NC3=C2C(=O)N(Cc2ccco2)C3)cc(OC)c1OC (configuration not stated) returned RMI-FANCM inh 54.
`CCN1CCCc2cc(CCNC(=O)c3ccccc3C(F)(F)F)ccc21` gave RMI-FANCM inh 0*.
Screening COc1ccc(S(=O)(=O)N2CCN(c3ccc(-c4ccncc4)nn3)CC2)cc1C returned RMI-FANCM inh 65.
For O=C(CSc1nc2ccc([N+](=O)[O-])cc2[nH]1)N1CCN(c2ccccn2)CC1 the results were RMI-FANCM inh 64.
For CC(/C=C1\SC(=S)N(CC(=O)Nc2ccc(C(=O)O)c(O)c2)C1=O)=C\c1ccccc1 the results were RMI-FANCM inh 19*.
`COc1ccc(NC(=O)c2snnc2C)cc1Cl` gave RMI-FANCM inh 55.
Screening COC(=O)C1=C(C)Nc2[nH]ncc2C1c1ccccc1 (configuration not stated) returned RMI-FANCM inh 69.
For O=[N+]([O-])c1cccc(/C=N\Nc2nc(-c3ccc(Cl)c(Cl)c3)cs2)c1 the results were RMI-FANCM inh 58.
`CC(=O)ON1C(=O)c2cccc3c([N+](=O)[O-])ccc(c23)C1=O` gave RMI-FANCM inh -6*.
`O=C(Oc1cc(O)cc2c1C[C@@H](OC(=O)c1cc(O)c(O)c(O)c1)[C@@H](c1ccc(O)c(O)c1)O2)c1cc(O)c(O)c(O)c1` gave RMI-FANCM inh 54.
Screening CN1CCCc2cc(CCNC(=O)c3ccccc3Cl)ccc21 returned RMI-FANCM inh 61.
Screening O=C1C(Cl)=C(Sc2ccccc2Br)C(=O)c2ccccc21 returned RMI-FANCM inh 58.
`C=C(C)C1Cc2c(cc3oc(CO)cc(=O)c3c2O)O1` (configuration not stated) gave RMI-FANCM inh 56.
CC(=O)c1ccc(NS(=O)(=O)c2cccc(C(F)(F)F)c2)cc1 was read as RMI-FANCM inh 50.
`O=C(CSc1ccc([N+](=O)[O-])cc1[N+](=O)[O-])Nc1cccc(C(F)(F)F)c1` gave RMI-FANCM inh 14*.
